Measurements: the supplement of paper PMC6089552
Out of some 3,200 compounds screened, about 300 (9.4%) showed activity. This is one part of a sample in which actives are shown more often than they occur.

Tested on: A673/TR/shEF
Experiment: cell viability (LOESS-normalised, relative to median of negative controls) (log2 ratio); higher = more viable cells (less compound effect), active = hit call of the paper (over 3 MAD below the median)
Conditions: treatment time: 72 h
Method in brief: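 Doxycycline, present or absent from 24 h before compounds, was used to induce EWS-FLI1 shRNA knockdown in A673/TR/shEF Ewing sarcoma cells at 1,500 per well in 384-well plates. Cells then received library compounds at two or more concentrations, or DMSO controls, for three days. Viability was measured by CellTiter-Glo luminescence on an Envision reader, and per-plate LOESS correction, division by the negative-control median and log2 transformation followed.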

[1] = 0.25 µM, library screen: screen2, EWS-FLI1 expression: high (no doxycycline)
[2] = 0.25 µM, library screen: screen2, EWS-FLI1 expression: low (doxycycline-induced shRNA knockdown)
[3] = 2.5 µM, library screen: screen2, EWS-FLI1 expression: high (no doxycycline)
[4] = 2.5 µM, library screen: screen2, EWS-FLI1 expression: low (doxycycline-induced shRNA knockdown)
[5] = 0.25 µM, library screen: screen1, EWS-FLI1 expression: high (no doxycycline)
[6] = 0.25 µM, library screen: screen1, EWS-FLI1 expression: low (doxycycline-induced shRNA knockdown)
[7] = 2.5 µM, library screen: screen1, EWS-FLI1 expression: high (no doxycycline)
[8] = 2.5 µM, library screen: screen1, EWS-FLI1 expression: low (doxycycline-induced shRNA knockdown)

N#CC(=C(/N)Sc1ccccc1N)/C(C#N)=C(\N)Sc1ccccc1N
cell viability (log2) [1]: 0.102 (inactive) | cell viability (log2) [2]: 0.0572 (inactive) | cell viability (log2) [3]: -0.0299 (inactive) | cell viability (log2) [4]: -0.0332 (inactive)

N#CC(=C(N)Sc1ccccc1N)C(C#N)=C(N)Sc1ccccc1N
cell viability (log2) (0.025 µM, library screen: screen1, EWS-FLI1 expression: high (no doxycycline)): 0.299 | cell viability (log2) (0.025 µM, library screen: screen1, EWS-FLI1 expression: low (doxycycline-induced shRNA knockdown)): -0.0593 (inactive) | cell viability (log2) [5]: 0.259 (inactive) | cell viability (log2) [6]: 0.136 (inactive) | cell viability (log2) [7]: -0.31 (active) | cell viability (log2) [8]: 0.171 (inactive) | cell viability (log2) (25 µM, library screen: screen1, EWS-FLI1 expression: high (no doxycycline)): -0.459 (active) | cell viability (log2) (25 µM, library screen: screen1, EWS-FLI1 expression: low (doxycycline-induced shRNA knockdown)): 0.0799 (inactive)

FC(F)(F)c1cc(CO[C@H]2CCCN[C@H]2c2ccccc2)cc(C(F)(F)F)c1
cell viability (log2) [1]: 0.151 (inactive) | cell viability (log2) [2]: 0.112 (inactive) | cell viability (log2) [3]: 0.041 (inactive) | cell viability (log2) [4]: 0.077 (inactive)

CC(=O)O.CC(=O)O.[Cd]
cell viability (log2) [5]: 0.129 (inactive) | cell viability (log2) [6]: -0.0033 (inactive) | cell viability (log2) [7]: 0.0042 (inactive) | cell viability (log2) [8]: -0.0745 (inactive)

CC(=O)O[C@@H]1c2c(ccc3ccc(=O)oc23)OC(C)(C)[C@@H]1OC(=O)CC(C)C
cell viability (log2) [5]: 0.0407 (inactive) | cell viability (log2) [6]: -0.0116 (inactive) | cell viability (log2) [7]: 0.121 (inactive) | cell viability (log2) [8]: 0.0173 (inactive)

CC(=O)OC(CC(=O)[O-])C[N+](C)(C)C (stereo not drawn)
cell viability (log2) [5]: 0.00442 (inactive) | cell viability (log2) [6]: 0.0665 (inactive) | cell viability (log2) [7]: 0.0316 (inactive) | cell viability (log2) [8]: -0.00031 (inactive)
